In PubChem BioAssay (Tox21):
Records with an inconclusive call do not appear. Entries that show only a call come without a potency. Values without a mark were called inactive. Activity calls are given as the source filed them. Calls follow the shape of the dose curve; as a rule, active = well fitted curve in the direction sought with a large enough effect in the repeat runs; inconclusive = weak or mixed curves; inactive = no such curve, though single readings can be large; an effect the other way counts as inactive or inconclusive.

Key:
[1] = A CellTox Green Cytotoxicity Assay to monitor cytotoxicity in HEK293 cells - 40 hour (AID 1224871); also: nearly all actives have a fitted effect of over 45% in size; also: potency is read from the fitted curve at half-maximal effect
Summary of the method: (§1)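 Read-out: fluorescence of a cell-impermeant cyanine dye staining DNA of dead cells, proportional to cytotoxicity. HEK293, 600 cells/well with reagent, compound (23 nL DMSO) added after 5 h; reads at 0, 8, 16, 24, 32, 40 h.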

[2] = A CellTox Green Cytotoxicity Assay to monitor cytotoxicity in HEK293 cells - 24 hour (AID 1224875); also: series mostly up to about 77 µM; nearly all actives have a fitted effect of over 45% in size
Summary of the method: as §1

[3] = A CellTox Green Cytotoxicity Assay to monitor cytotoxicity in HepG2 cells - 16 hour (AID 1224876); also: nearly all actives have a fitted effect of over 45% in size; also: potency is read from the fitted curve at half-maximal effect
Summary of the method: (§2)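 HepG2, 600 cells/well premixed w/ CellTox Green; 5 h settle, 37 C/5% CO2; pintool cpd add (DMSO); 37 C, 40 h; fluorescence read at 0, 8, 16, 24, 32, 40 h.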

[4] = qHTS RealTime-Glo MT Cell Viability Assay in HepG2 cells - 32 hour (AID 1224877); also: nearly all actives have a fitted effect of over 55% in size; also: potency is read from the fitted curve at half-maximal effect
Summary of the method: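 Luminescence read-out: viable HepG2 cells reduce a prosubstrate to a NanoLuc substrate, giving a signal proportional to live cell number. Reads taken at 0, 8, 16, 24, 32 and 40 h of compound exposure at 37 C.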

[5] = A CellTox Green Cytotoxicity Assay to monitor cytotoxicity in HepG2 cells - 24 hour (AID 1224878); also: nearly all actives have a fitted effect of over 45% in size; also: potency is read from the fitted curve at half-maximal effect
Summary of the method: as §2

[6] = qHTS RealTime-Glo MT Cell Viability Assay in HEK293 cells - 0 hour (AID 1224880)
Summary of the method: (§3)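 Luminescence readout at each listed time point; HEK293, 600 cells/well, RealTime-Glo MT reagent added with cells; compounds pinned (23 nL in DMSO) after 5 h at 37 C; continuous culture at 37 C.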

[7] = qHTS RealTime-Glo MT Cell Viability Assay in HEK293 cells - 16 hour (AID 1224872); also: nearly all actives have a fitted effect of over 50% in size; also: potency is read from the fitted curve at half-maximal effect
Summary of the method: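 Nonlytic real-time viability readout: viable cells convert prosubstrate to NanoLuc substrate, giving luminescence proportional to live cell number. HEK293, 600 cells/well, compound added after 5 h, continuous culture at 37 C.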

[8] = qHTS RealTime-Glo MT Cell Viability Assay in HepG2 cells - 8 hour (AID 1224873); also: nearly all actives have a fitted effect of over 55% in size; also: potency is read from the fitted curve at half-maximal effect
Summary of the method: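 Real-time viability: cells seeded at 600 per well together with NanoLuc and cell-permeant prosubstrate, compounds added after 5 h incubation. Luminescence tracked at 0, 8, 16, 24, 32 and 40 h of exposure.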

[9] = qHTS RealTime-Glo MT Cell Viability Assay in HEK293 cells - 40 hour (AID 1224874); conditions: RealTime-Glo luminescence; max response: active compounds read low; also: nearly all actives have a fitted effect of over 50% in size; also: potency is read from the fitted curve at half-maximal effect
Summary of the method: as §3

[10] = A CellTox Green Cytotoxicity Assay to monitor cytotoxicity in HepG2 cells - 40 hour (AID 1224879); also: nearly all actives have a fitted effect of over 40% in size; also: potency is read from the fitted curve at half-maximal effect
Summary of the method: as §2

Row | SMILES | Potency [1] | Potency [2] | Potency [3] | Potency [4] | Potency [5] | Potency [6] | Potency [7] | Potency [8] | max response [9] | Potency [10] | Potency [9]
1 | Cc1cc(=O)oc2cc(N(C)C)ccc12 | inactive | inactive | inactive | inactive | inactive | inactive | – | – | – | – | –
2 | CCCCCCCCCCC=O | – | inactive | inactive | inactive | inactive | – | inactive | inactive | 2.14% | inactive | –
3 | C/C(=C(/OCCOc1ccc(Cl)cc1)c1ccc(Cl)cc1Cl)n1ccnc1 | inactive | inactive | inactive | inactive | inactive | inactive | – | inactive | – | – | –
4 | COCCCC/C(=N\OCCN)c1ccc(C(F)(F)F)cc1 | inactive | inactive | – | – | – | inactive | – | inactive | – | 26.8 µM (active) | –
5 | CC1=C(C(=O)OC(C)C)C(c2cccc([N+](=O)[O-])c2)C(C(=O)OC2CN(C(c3ccccc3)c3ccccc3)C2)=C(N)N1 (configuration not stated) | inactive | inactive | – | 21.3 µM (active) | 23.9 µM (active) | inactive | – | – | – | 23.9 µM (active) | –
6 | CC(C)(C)C1CCC(CC2=C(O)c3ccccc3C(=O)C2=O)CC1 (configuration not stated) | 16.9 µM (active) | – | – | inactive | – | inactive | – | – | -30% | – | –
7 | C=C(C)C(=O)OCC(O)COc1ccc(C(C)(C)c2ccc(OCC(O)COC(=O)C(=C)C)cc2)cc1 (configuration not stated) | – | inactive | inactive | 21.9 µM (active) | inactive | inactive | 9.77 µM (active) | 19.5 µM (active) | – | 43.6 µM (active) | 13.8 µM (active)
8 | COc1cccc2c1C(=O)c1c(O)c3c(c(O)c1C2=O)C[C@@](O)(C(=O)CO)C[C@@H]3O[C@H]1C[C@H](N)[C@H](O[C@@H]2CCCCO2)[C@H](C)O1 | inactive | inactive | 23.9 µM (active) | 1.9 µM (active) | 9.52 µM (active) | inactive | – | – | – | 1.51 µM (active) | 0.19 µM (active)
9 | CCOc1ccc2nc3cc(N)ccc3c(N)c2c1 | 21.3 µM (active) | – | inactive | 8.49 µM (active) | 23.9 µM (active) | inactive | – | – | – | 6.01 µM (active) | 13.4 µM (active)
10 | O=C(c1ccc(F)cc1)C1CCN(CCn2c(=O)[nH]c3ccccc3c2=O)CC1 | – | inactive | inactive | inactive | inactive | – | 8.49 µM (active) | inactive | – | – | 9.52 µM (active)
